# In ChEMBL document CHEMBL3988442, “University of Dundee, Small-Polar-MMV Screening Library” (2021):
# Tests used:
# [1] = target: T1, Aspartate--tRNA(Asp/Asn) ligase (Mycobacterium tuberculosis (strain ATCC 25618 / H37Rv)) (UniProt P9WFW3); assay: Assay for Asp RNA synthetase-1 from Mycobacterium tuberculosis; format: functional; parameters: scale not given: direction of the effect not stated beside the values; settings: 30 µM; further: in the data most compounds retested in dose-response had high values
# T1 sequence (whole entry): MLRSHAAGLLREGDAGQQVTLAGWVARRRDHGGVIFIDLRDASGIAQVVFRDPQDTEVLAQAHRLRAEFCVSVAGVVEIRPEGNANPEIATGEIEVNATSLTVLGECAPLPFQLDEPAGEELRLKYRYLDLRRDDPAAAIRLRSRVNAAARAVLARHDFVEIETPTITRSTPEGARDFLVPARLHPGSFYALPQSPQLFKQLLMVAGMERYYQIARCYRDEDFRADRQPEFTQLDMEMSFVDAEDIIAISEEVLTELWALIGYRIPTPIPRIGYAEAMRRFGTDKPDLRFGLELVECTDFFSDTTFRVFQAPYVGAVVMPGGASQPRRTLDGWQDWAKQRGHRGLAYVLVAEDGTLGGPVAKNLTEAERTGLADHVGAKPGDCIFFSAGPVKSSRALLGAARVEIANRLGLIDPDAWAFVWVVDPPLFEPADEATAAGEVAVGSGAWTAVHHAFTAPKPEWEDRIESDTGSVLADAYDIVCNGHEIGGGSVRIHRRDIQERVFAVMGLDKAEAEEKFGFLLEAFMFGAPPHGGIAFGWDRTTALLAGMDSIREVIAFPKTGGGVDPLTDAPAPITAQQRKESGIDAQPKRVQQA
# [2] = target: Shiga toxin 2 (Escherichia coli O157:H7) (UniProt P09385+P09386); assay: E. coli 0.157:H7 Shiga Toxin SOP - stx2 screening assay; format: functional; parameters: scale not given: direction of the effect not stated beside the values; settings: 30 µM
Compound,Percent Effect [1],Percent Effect [2]
COCc1c(C(=O)O)nnn1Cc1cccc(C(F)(F)F)c1,-5.23%,-31%
CCOC1COC2(CCN(Cc3ccc4c(c3)OCO4)CC2)C1 (configuration not stated),-3.53%,-2.45%
Cc1cccnc1CN1CCC(c2nnc(Cn3cccn3)n2C)CC1,-1.2%,-18.5%
COc1cc2cc(C(=O)O)n(C)c2c(OC)c1OC,-3.95%,1.12%
CCn1nc(C)c2nnn(CC(=O)Nc3cccc(Cl)c3)c(=O)c21,-0.523%,-43.6%
CC1COCCN1Cc1nc(-c2cccs2)no1 (configuration not stated),14.7%,20.8%
O=S1(=O)c2ccccc2C2(CCN(Cc3ccccc3)C2)N1CC1CC1 (configuration not stated),-4.07%,12.3%
CCC1=N[C@@]2(CC[C@@H]3CN(S(=O)(=O)N(C)C)C[C@@H]32)C(=O)N1CC(C)C,2%,9.58%
CN(C)Cc1ccc(C2CCCCN2C(=O)c2cccc(CO)n2)cc1 (configuration not stated),-3.06%,0.431%
CCN(C)Cc1cnc(S(=O)(=O)CC)n1CCOC,-5.11%,-0.758%
Cc1cccc(CC(=O)NCCCOC(C)C)c1,-4.16%,-10.2%
Cc1cccc(C(=O)NCc2ccc(N3CCCCC3)nc2)n1,2.43%,-10.8%
Cn1ncc2c1CCCC2NCc1cc(Br)cs1 (configuration not stated),-1.12%,7.1%
Cc1cccc(-n2ncc(C(=O)N3CCn4c(C)nnc4C3)c2C)c1,3.68%,32.6%
Cc1cc(O)nc(C2CCCN(Cc3ccncc3)C2)n1 (configuration not stated),1.35%,11.8%
Cc1ccccc1C(=O)NCc1ccc(N2CCNC(=O)C2)c(F)c1,-0.569%,0.0326%
Cc1cn2c(n1)CCC(NC(=O)c1cc(Br)cn1C)C2 (configuration not stated),-1.87%,-34.8%
Cc1ccccc1CSc1nc(N)cc(N2CC[C@@H](O)C2)n1,0.861%,5.97%
CCNC(=O)CCc1c(C)nc2cc(O)nn2c1C,4.16%,-21.5%
N#Cc1ccnc(N2CCN(Cc3cccc(F)c3)CC2)c1,-3.46%,12.2%
O=C(Cc1cccc(F)c1)NCCNCc1ccc2c(c1)CCO2,-0.182%,-76.4%
COc1ccc(CN(C)CC(=O)NC2(C)CCS(=O)(=O)C2)cc1F (configuration not stated),10.4%,-2.83%
O=C(NCCCO)C1CC(=O)N(c2n[nH]c3cccc(F)c23)C1 (configuration not stated),0.29%,-34.7%
Cc1cc(C(=O)NCc2ccnc(N(C)C)c2)c(C)o1,5.55%,-9.84%
CC(C)c1ccc(-c2nnn(CCNS(C)(=O)=O)n2)cc1,-1.05%,-43.9%
CN(C)CCNC(=O)c1cc(-c2cnc(N3CCCC3)nc2)cn1C,-0.309%,-17.7%
